Source: PubChem BioAssay (Tox21)
Inconclusive results are not listed. A call without a number means that no potency is given here. Activity calls are given as the source filed them. Unless noted, the call rests on the fitted dose curve. Numbered stars: 1 amine (or outer) side, 2 acyl side, 3 side chain; on linkers, the order of the positions; unused ones are H or OH. Bridge positions count the residues as written; N and C are the ends. Square brackets hold non-standard residues; d marks the D form. Peptide text beside a SMILES is read from it. I, II: the chains in the order shown. Actinocin(9to1) = Cc1c2oc3c(C)ccc(C(=O)[*:1])c3nc-2c(C(=O)[*:2])c(N)c1=O; NMeV = CN[C@H](C(=O)O)C(C)C; Sar = CNCC(=O)O

Biological target: Muscarinic acetylcholine receptor M1 (Homo sapiens) (UniProt P11229)
Test: Cholinergic receptor muscarinic 1 (CHRM1) small molecule agonists, cell-based qHTS assay (AID 1963589); further: nearly all actives have a fitted effect of over 35% in size
Details: CHRM1-CHO cells, agonist mode, calcium flux fluorescence; series mostly up to 76.8 µM
Outline: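 Homogeneous fluorescence calcium flux, agonist mode. Human M1-expressing CHO cells; compound dosed at 15 concentrations, three independent runs; signal sampled every 1 sec.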

Chain of Muscarinic acetylcholine receptor M1 (Homo sapiens) (P11229 whole entry, looked up): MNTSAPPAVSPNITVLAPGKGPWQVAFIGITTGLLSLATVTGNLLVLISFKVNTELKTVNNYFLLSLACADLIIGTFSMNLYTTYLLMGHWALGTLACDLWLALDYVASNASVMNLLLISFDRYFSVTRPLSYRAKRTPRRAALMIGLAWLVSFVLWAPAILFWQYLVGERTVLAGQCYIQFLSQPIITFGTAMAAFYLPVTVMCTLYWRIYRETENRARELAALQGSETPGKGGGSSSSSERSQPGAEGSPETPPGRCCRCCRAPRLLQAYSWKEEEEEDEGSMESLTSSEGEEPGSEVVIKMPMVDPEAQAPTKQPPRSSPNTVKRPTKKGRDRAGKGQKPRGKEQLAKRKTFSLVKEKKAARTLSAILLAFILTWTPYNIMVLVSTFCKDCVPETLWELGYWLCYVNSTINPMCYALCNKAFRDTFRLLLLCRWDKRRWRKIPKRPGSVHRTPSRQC

Structure (SMILES) | Potency
CCCCCCCCC1CCC(=O)O1 (configuration not stated) | inactive
Cc1cccc(Cl)c1 | inactive
CO[Si](C)(C)OC | inactive
c1c[nH]cn1 | inactive
OC1(c2ccc(Cl)cc2)CCNCC1 | inactive
C1CCCCC1 | inactive
Cc1ccc(C(C)c2ccc(C)c(C)c2)cc1C | inactive

Test system: not listed separately
Test: cAMP Responsive Elements (CRE) small molecule agonists, cell-based qHTS assay (AID 1963590)
Details: CRE-bla HEK293T, beta-lactamase FRET ratio, 3 h; series mostly up to 92.4 µM
Outline: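 HEK 293T cells stably bearing CRE-bla were plated at 2,000 cells per well and rested 18 h. Compounds, positive controls or DMSO were added for 3 h at 37 C. LiveBLAzer B/G substrate was then loaded for 2 h at room temperature.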

Structure (SMILES) | activation | Potency
Cc1cc(C)c(N=Nc2c(O)c(S(=O)(=O)O)cc3cc(S(=O)(=O)O)ccc23)cc1C | -0.168% [at 8.39 µM] (inactive) | –
CC(=O)Nc1c(I)cc(I)c(C(=O)O)c1I | – | inactive
C=COCCOCCOCCOC=C | – | inactive
O=C1OC(=O)c2ccc3c4c(ccc1c24)C(=O)OC3=O | – | inactive
CC(=O)[O][Al][O]C(C)=O | – | inactive
COc1ccc2cc(C=O)ccc2c1 | – | inactive
Cc1occc1S | – | inactive
CCCN1CCCC[C@H]1C(=O)Nc1c(C)cccc1C | – | inactive
Cc1ccc(NC(=O)N(C)C)cc1NC(=O)N(C)C | – | inactive
CCN(CC)CCN | – | inactive
O=[N+]([O-])c1ccccc1Nc1ccccc1 | – | inactive
NC(=O)c1ncn([C@@H]2O[C@H](CO)[C@@H](O)[C@H]2O)c1O | – | inactive
O=C(O)[C@@H]1[C@H]2C[C@H]3c4[nH]c5ccccc5c4CCN3C[C@@H]2CC[C@@H]1O | – | inactive
CC1(C)C(C=C(Cl)Cl)C1C(=O)OCc1cccc(Oc2ccccc2)c1 (configuration not stated) | – | inactive
O=C(O)c1ccccc1OP(=O)(O)O | – | inactive
CCCCN(CCO)CCO | – | inactive
COC(OC)C(C)c1ccccc1 (configuration not stated) | – | inactive

Structure (SMILES) | activation | Potency
Nc1cc(=O)[nH]c(N)n1 | – | inactive
CCOC(OCC)OCC | – | inactive
C=CCOC(=O)CCCCCC | – | inactive
O=C(O)[C@@H](O)[C@H](O)[C@H](O)[C@@H](O)C(=O)O | – | inactive
CCCCCCCCCC(C)=O | – | inactive
OC/C=C/CO | – | inactive
CCCCCCCCCCCCC(=O)O | – | inactive
Cc1ccc(S(=O)(=O)NC(=O)NC2CCCC2)cc1 | – | inactive
NC(=O)c1cccc([N+](=O)[O-])c1 | – | inactive
COc1c2ccoc2cc2oc(=O)ccc12 | – | inactive
CC(C)c1cccc(C(C)C)c1N | – | inactive
Cc1cccc(Cl)c1 | – | inactive
CO[Si](C)(C)OC | – | inactive
COCc1ccc(COC)cc1 | – | inactive
c1c[nH]cn1 | – | inactive
OC1(c2ccc(Cl)cc2)CCNCC1 | – | inactive
Cc1ccc(C(C)c2ccc(C)c(C)c2)cc1C | – | inactive

Test system: not listed separately
Test: cAMP Responsive Elements (CRE) small molecule antagonists, cell-based qHTS assay (AID 1963591; active means well fitted inhibition curve with a large enough effect in the signal ratio in the repeat runs, not every such curve was filed as active; the % refers to the signal ratio)
Details: CRE-bla HEK293T, beta-lactamase FRET ratio; series mostly up to 92.4 µM
Outline: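 First, CRE-bla HEK293T cells settled 18 h at 37 C. Next, compound and 0.25 uM final NKH477 were applied for 3 h. Last, LiveBLAzer B/G substrate was loaded for 2 h at room temperature.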

Structure (SMILES) | activity change, negative = inhibition | Potency
Cc1cc(C)c(N=Nc2c(O)c(S(=O)(=O)O)cc3cc(S(=O)(=O)O)ccc23)cc1C | -0.183% [at 8.39 µM] (inactive) | –
C=COCCOCCOCCOC=C | – | inactive
O=C1OC(=O)c2ccc3c4c(ccc1c24)C(=O)OC3=O | – | inactive
CC(=O)[O][Al][O]C(C)=O | – | inactive
COc1ccc2cc(C=O)ccc2c1 | – | inactive
Cc1occc1S | – | inactive
CCCN1CCCC[C@H]1C(=O)Nc1c(C)cccc1C | – | inactive
Cc1ccc(NC(=O)N(C)C)cc1NC(=O)N(C)C | – | inactive
CCN(CC)CCN | – | inactive
O=[N+]([O-])c1ccccc1Nc1ccccc1 | – | inactive
NC(=O)c1ncn([C@@H]2O[C@H](CO)[C@@H](O)[C@H]2O)c1O | – | inactive
O=C(O)[C@@H]1[C@H]2C[C@H]3c4[nH]c5ccccc5c4CCN3C[C@@H]2CC[C@@H]1O | – | inactive
CC1(C)C(C=C(Cl)Cl)C1C(=O)OCc1cccc(Oc2ccccc2)c1 (configuration not stated) | – | inactive
O=C(O)c1ccccc1OP(=O)(O)O | – | inactive
CCCCN(CCO)CCO | – | inactive
CCOC(OCC)OCC | – | inactive
C=CCOC(=O)CCCCCC | – | inactive

Structure (SMILES) | activity change, negative = inhibition | Potency
O=C(O)[C@@H](O)[C@H](O)[C@H](O)[C@@H](O)C(=O)O | – | inactive
CCCCCCCCCC(C)=O | – | inactive
OC/C=C/CO | – | inactive
CCCCCCCCCCCCC(=O)O | – | inactive
Cc1ccc(S(=O)(=O)NC(=O)NC2CCCC2)cc1 | – | inactive
CCCC(=O)c1ccccc1 | – | inactive
NC(=O)c1cccc([N+](=O)[O-])c1 | – | inactive
COc1c2ccoc2cc2oc(=O)ccc12 | – | inactive
CC(C)c1cccc(C(C)C)c1N | – | inactive
CCCCCCCCC1CCC(=O)O1 (configuration not stated) | – | inactive
Cc1cccc(Cl)c1 | – | inactive
CO[Si](C)(C)OC | – | inactive
COCc1ccc(COC)cc1 | – | inactive
c1c[nH]cn1 | – | inactive
OC1(c2ccc(Cl)cc2)CCNCC1 | – | inactive
C1CCCCC1 | – | inactive
Cc1ccc(C(C)c2ccc(C)c(C)c2)cc1C | – | inactive

Biological target: Beta-2 adrenergic receptor (Homo sapiens) (UniProt P07550)
Test: Adrenergic beta2 receptor (ADRB2) small molecule antagonists, cell-based qHTS assay (AID 1963592); further: nearly all actives have a fitted effect of over 50% in size
Details: CHO-ADRB2 cells, isoproterenol-stimulated cAMP HTRF ratio, 0.5 h; series mostly up to 92.4 µM
Outline: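 Assay format: CHO-ADRB2 cells, 18-20hr seeding at 37C/5% CO2, then compound plus 1nM isoproterenol agonist mix for 0.5hr RT. Homogeneous time-resolved fluorescence cAMP detection after 1hr, expressed as 665/615 nm ratio.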

Chain of Beta-2 adrenergic receptor (Homo sapiens) (P07550 whole entry, looked up): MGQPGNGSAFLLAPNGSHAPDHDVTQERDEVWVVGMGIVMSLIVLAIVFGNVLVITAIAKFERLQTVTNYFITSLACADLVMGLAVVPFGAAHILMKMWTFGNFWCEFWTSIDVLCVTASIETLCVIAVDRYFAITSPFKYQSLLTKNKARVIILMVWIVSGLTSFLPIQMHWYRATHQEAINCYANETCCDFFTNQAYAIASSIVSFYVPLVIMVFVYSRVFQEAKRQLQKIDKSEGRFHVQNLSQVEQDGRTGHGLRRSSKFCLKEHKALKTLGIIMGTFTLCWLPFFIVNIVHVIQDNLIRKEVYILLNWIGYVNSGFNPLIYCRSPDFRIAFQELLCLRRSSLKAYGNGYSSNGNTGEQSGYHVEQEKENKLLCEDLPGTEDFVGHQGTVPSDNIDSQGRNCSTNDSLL

Structure (SMILES) | activity change, negative = inhibition | Potency
Cc1cc(C)c(N=Nc2c(O)c(S(=O)(=O)O)cc3cc(S(=O)(=O)O)ccc23)cc1C | -5.6% [at 8.39 µM] (inactive) | –
CC(=O)Nc1c(I)cc(I)c(C(=O)O)c1I | – | inactive
C=COCCOCCOCCOC=C | – | inactive
O=C1OC(=O)c2ccc3c4c(ccc1c24)C(=O)OC3=O | – | inactive
CC(=O)[O][Al][O]C(C)=O | – | inactive
COc1ccc2cc(C=O)ccc2c1 | – | inactive
Cc1occc1S | – | inactive
CCCN1CCCC[C@H]1C(=O)Nc1c(C)cccc1C | – | inactive
Cc1ccc(NC(=O)N(C)C)cc1NC(=O)N(C)C | – | inactive
CCN(CC)CCN | – | inactive
O=[N+]([O-])c1ccccc1Nc1ccccc1 | – | inactive
NC(=O)c1ncn([C@@H]2O[C@H](CO)[C@@H](O)[C@H]2O)c1O | – | inactive
O=C(O)[C@@H]1[C@H]2C[C@H]3c4[nH]c5ccccc5c4CCN3C[C@@H]2CC[C@@H]1O | – | inactive
CC1(C)C(C=C(Cl)Cl)C1C(=O)OCc1cccc(Oc2ccccc2)c1 (configuration not stated) | – | inactive
O=C(O)c1ccccc1OP(=O)(O)O | – | inactive
CCCCN(CCO)CCO | – | inactive
Nc1cc(=O)[nH]c(N)n1 | – | inactive
CCOC(OCC)OCC | – | inactive
C=CCOC(=O)CCCCCC | – | inactive

Structure (SMILES) | activity change, negative = inhibition | Potency
O=C(O)[C@@H](O)[C@H](O)[C@H](O)[C@@H](O)C(=O)O | – | inactive
CCCCCCCCCC(C)=O | – | inactive
OC/C=C/CO | – | inactive
CCCCCCCCCCCCC(=O)O | – | inactive
Cc1ccc(S(=O)(=O)NC(=O)NC2CCCC2)cc1 | – | inactive
CCCC(=O)c1ccccc1 | – | inactive
NC(=O)c1cccc([N+](=O)[O-])c1 | – | inactive
COc1c2ccoc2cc2oc(=O)ccc12 | – | inactive
CC(C)c1cccc(C(C)C)c1N | – | inactive
CCCCCCCCC1CCC(=O)O1 (configuration not stated) | – | inactive
Cc1cccc(Cl)c1 | – | inactive
CO[Si](C)(C)OC | – | inactive
COCc1ccc(COC)cc1 | – | inactive
c1c[nH]cn1 | – | inactive
OC1(c2ccc(Cl)cc2)CCNCC1 | – | inactive
Cc1c2oc3c(C)ccc(C(=O)N[C@@H]4C(=O)N[C@H](C(C)C)C(=O)N5CCC[C@H]5C(=O)N(C)CC(=O)N(C)[C@@H](C(C)C)C(=O)O[C@@H]4C)c3nc-2c(C(=O)N[C@@H]2C(=O)N[C@H](C(C)C)C(=O)N3CCC[C@H]3C(=O)N(C)CC(=O)N(C)[C@@H](C(C)C)C(=O)O[C@@H]2C)c(N)c1=O (I: T[dV]P[Sar][NMeV] / II: T[dV]P[Sar][NMeV]; ester I:1-I:C, II:1-II:C; linker I:N-II:N via Actinocin(9to1)) | – | inactive
C1CCCCC1 | – | inactive
Cc1ccc(C(C)c2ccc(C)c(C)c2)cc1C | – | inactive
